Assay outcomes (PubChem BioAssay)
The list is not random: actives were taken first. Their share in the collection is about 0.92%.
FEN1 inh-1: inhibitors of human flap endonuclease 1. Potency, µM (series often up to 114 µM), most hits filed as inhibitors. Recombinant FEN1 flap cleavage, fluorescence, 15 min. hit rate 0.35% among 390,000; also: nearly all actives have a fitted effect of over 65% in size
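Read-out was taken twice, immediately and after 15 min, following addition of 50 nM substrate to 10 nM FEN1 that had sat with test compound for 15 min at room temperature. Curves came from a four-parameter Hill model.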
RECQ1 inh-1: blocks DNA unwinding by human RECQ1. RECQ1 DNA unwinding, red fluorescence kinetic read. Potency, µM (highest dose often 57.3 µM), actives largely listed as inhibitors. hit rate 0.54% among 240,000. AID 2549; also: nearly all actives have a fitted effect of over 30% in size
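RECQ1T1 50 nM; forked duplex (20 bp + 30-nt ss tails) 200 nM, ATP 2 mM final; pH 8.0, 2 mM MgCl2, 2.5 ug/ml poly(dI-dC); 15 min compound preincubation; discontinuous kinetic read over 2 h at RT.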
APE1 inh-1: inhibitors of human APE1 endonuclease. P27695. recombinant APE1, TAMRA/BHQ-2 abasic DNA cleavage fluorescence. Potency, µM (top dose mostly 65.8 µM), most hits filed as inhibitors. hit rate 0.35% among 350,000; also: nearly all actives have a fitted effect of over 55% in size
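Quantitative HTS: incision of a TAMRA/BHQ-2 double-stranded substrate bearing a tetrahydrofuran abasic site by 0.75 nM APE1 raises fluorescence. Substrate 50 nM final, added after 15 min compound preincubation at room temperature; progress as third-minus-first kinetic read difference.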
BLM inh-1: blocks DNA unwinding by human BLM helicase; recombinant BLM DNA unwinding, fluorescence dequenching; Potency, µM (doses to about 56.1 µM), most hits filed as inhibitors; hit rate 0.2% among 350,000; also: nearly all actives have a fitted effect of over 35% in size
Target sequence (P54132 whole entry, looked up): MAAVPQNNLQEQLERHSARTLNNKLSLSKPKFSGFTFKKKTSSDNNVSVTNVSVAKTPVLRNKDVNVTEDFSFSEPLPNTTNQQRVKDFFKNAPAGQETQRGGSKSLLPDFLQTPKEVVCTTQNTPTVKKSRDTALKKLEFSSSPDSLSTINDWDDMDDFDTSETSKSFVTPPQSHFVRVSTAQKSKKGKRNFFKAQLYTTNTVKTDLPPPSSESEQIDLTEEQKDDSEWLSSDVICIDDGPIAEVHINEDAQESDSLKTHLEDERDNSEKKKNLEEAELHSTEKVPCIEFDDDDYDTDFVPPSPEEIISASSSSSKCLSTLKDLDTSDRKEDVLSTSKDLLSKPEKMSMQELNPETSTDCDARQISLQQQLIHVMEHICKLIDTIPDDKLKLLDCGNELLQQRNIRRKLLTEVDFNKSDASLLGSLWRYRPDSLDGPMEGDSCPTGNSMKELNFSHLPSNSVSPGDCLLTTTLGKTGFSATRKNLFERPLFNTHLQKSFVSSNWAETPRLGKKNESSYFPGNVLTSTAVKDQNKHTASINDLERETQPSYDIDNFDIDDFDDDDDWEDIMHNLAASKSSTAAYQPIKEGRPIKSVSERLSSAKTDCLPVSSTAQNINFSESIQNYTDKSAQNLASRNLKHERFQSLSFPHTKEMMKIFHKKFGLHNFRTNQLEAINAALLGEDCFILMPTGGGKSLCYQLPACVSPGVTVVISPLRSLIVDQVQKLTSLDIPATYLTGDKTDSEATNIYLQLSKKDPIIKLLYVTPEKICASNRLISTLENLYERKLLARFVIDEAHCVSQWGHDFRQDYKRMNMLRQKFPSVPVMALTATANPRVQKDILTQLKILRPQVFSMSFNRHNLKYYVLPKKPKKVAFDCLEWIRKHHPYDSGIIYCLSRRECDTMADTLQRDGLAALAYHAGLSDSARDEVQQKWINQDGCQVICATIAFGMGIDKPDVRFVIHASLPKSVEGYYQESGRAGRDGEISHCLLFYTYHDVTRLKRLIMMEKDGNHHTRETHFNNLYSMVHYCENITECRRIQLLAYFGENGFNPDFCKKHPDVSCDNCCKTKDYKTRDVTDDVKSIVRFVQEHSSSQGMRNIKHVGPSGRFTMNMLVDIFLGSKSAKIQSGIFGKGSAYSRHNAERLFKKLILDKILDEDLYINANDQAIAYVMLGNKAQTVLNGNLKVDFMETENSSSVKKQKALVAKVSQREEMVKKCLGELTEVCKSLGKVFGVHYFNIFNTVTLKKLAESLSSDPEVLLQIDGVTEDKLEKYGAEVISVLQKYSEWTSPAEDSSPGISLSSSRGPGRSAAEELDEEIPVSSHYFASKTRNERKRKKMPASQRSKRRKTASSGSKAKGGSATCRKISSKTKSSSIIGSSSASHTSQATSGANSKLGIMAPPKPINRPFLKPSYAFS
TDP1 inh: TDP1 (human) enzyme inhibition | Potency, µM (highest dose often 130 µM), actives largely listed as inhibitors | Q9NUW8 | hit rate 0.28% among 350,000 | recombinant TDP1, AlphaScreen DNA substrate cleavage; also: nearly all actives have a fitted effect of over 40% in size
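Enzyme-compound mixtures sat 15 min at room temperature, followed by a 5 min reaction with 15 nM final substrate and 10 min with AlphaScreen beads. Recombinant human Tdp1 was used at 1 nM final.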
DNA dye displace: counter-screen for APE1 inhibitors: DNA dye displacement; Potency, µM (top dose mostly 28.5 µM), most hits filed as inhibitors; DNA fluorescent dye displacement counterscreen, fluorescence; hit rate 7% among 480; shares compounds with APE1 inh-1;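 also: loss of thiazole orange fluorescence as the dye is displaced from duplex DNA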
EndoIV counter: Endo IV (E. coli) inhibition counter-screen; hit rate 4% among 560; E. coli Endo IV, fluorogenic AP-site DNA cleavage; AID 2565; shares compounds with APE1 inh-1; Potency, µM (highest dose often 27.1 µM), usual class: inhibitors
APE1 inh-2: APE1 (human) endonuclease inhibition, confirmation; purified APE1, fluorogenic abasic-site DNA cleavage; Potency, µM (top dose mostly 57.1 µM), most hits filed as inhibitors; hit rate 44% among 750; shares compounds with APE1 inh-1; also: nearly all actives have a fitted effect of over 30% in size
APE1 FP inh: APE1 (human) DNA binding inhibition, fluorescence polarization; shares compounds with APE1 inh-1; APE1 binding to TAMRA-labelled double-stranded DNA, fluorescence polarization displacement; Potency, µM (highest dose often 28.5 µM), hits mostly inhibitors; hit rate 7% among 480
BLM inh-2: confirmation of inhibitors of human Bloom syndrome helicase BLM; shares compounds with BLM inh-1; BLM DNA unwinding, fluorescence quenching, biochemical; Potency, µM, most hits filed as inhibitors; hit rate 40% among 220; AID 2585;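 also: strand separation dequenches TAMRA so unwinding raises red fluorescence; series mostly up to about 69 µM; nearly all actives have a fitted effect of over 45% in size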
RECQ1 inh conf: confirmation of human RECQ1 helicase inhibitors; shares compounds with RECQ1 inh-1; RECQ1 helicase DNA unwinding, fluorescence; Potency, µM (titrated, usually from 229 µM), actives largely listed as inhibitors; hit rate 28% among 610; also: nearly all actives have a fitted effect of over 45% in size
ADP FP counter: displaces ADP in a fluorescence polarization counter-screen for RECQ1 hits. shares compounds with RECQ1 inh-1. ADP fluorescence polarization displacement counterscreen. Potency, µM (highest dose often 228 µM), actives largely listed as inhibitors. hit rate 27% among 530. AID 2711; also: nearly all actives have a fitted effect of over 45% in size
RECQ1 inh-2: blocks human RECQ1 DNA unwinding | shares compounds with RECQ1 inh-1 | recombinant RECQ1 DNA unwinding, red fluorescence | Potency, µM (highest dose often 119 µM), hits mostly inhibitors | hit rate 15% among 1,100; also: nearly all actives have a fitted effect of over 50% in size
FEN1 inh-2: FEN1 inhibition, cherry-pick retest; hit rate 79% among 880; Potency, µM, most hits filed as inhibitors; AID 720498; shares compounds with FEN1 inh-1; FEN1 flap cleavage, TAMRA/BHQ2 fluorogenic DNA substrate; also: nearly all actives have a fitted effect of over 60% in size
Numbers stand for hits; i = inactive; ? = inconclusive; nt = no result shown; ! = not active in a repeat. Calls follow the shape of the dose curve; as a rule, active = well fitted curve in the direction sought with a large enough effect; inconclusive = small, poorly fitted or top-dose-only effect, or another doubt; inactive = no such curve, though single readings can be large; an effect the other way counts as inactive or inconclusive.

SMILES	FEN1 inh-1	RECQ1 inh-1	APE1 inh-1	BLM inh-1	TDP1 inh	others
C=CCOCC1CO1 (stereo unspecified)	nt	i	i	nt	i
Cc1cccn2c(=O)c(C=Nc3ccccc3)c(NCc3ccco3)nc12	?	?	?	i	i	RECQ1 inh-2=i
CCC(C)NC(=O)c1c(N)n(CC2CCCO2)c2nc3ccccc3nc12 (stereo unspecified)	?	?	i	?	i	RECQ1 inh-2=i
Nc1ccccc1-c1ccccc1	nt	i	i	nt	i
Cc1ccc(N2C(=O)NC(=O)/C(=C/c3ccoc3)C2=O)cc1	35µM	13µM	1.6µM	16µM	3.2µM	FEN1 inh-2=60
Cc1cccc(N2C(=O)/C(=C/c3ccc(N4CCN(C)CC4)o3)C(=O)NC2=S)c1C	i	i	i	i	i	FEN1 inh-2=85
C(=NC1CCCCC1)=NC1CCCCC1	nt	i	i	nt	i
O=[N+]([O-])c1ccc(NCc2ccc(Cl)cc2)c2ccncc12	i	nt	i	i	nt
CN1C(=O)[C@]23CC4=CC=C[C@H](O)[C@H]4N2C(=O)[C@@]1(CO)SS3	nt	i	i	i	i
CSSC	nt	i	i	nt	i
Cc1ccc(N)cc1[N+](=O)[O-]	nt	?	i	nt	i
CC(=O)Nc1ccc(N=Cc2c(O)n(Cc3ccco3)c(=O)[nH]c2=O)cc1	i	?	?	?	18µM	APE1 inh-2=i;RECQ1 inh-2=?
CCCCN1C(=O)/C(=C/C=C/c2ccco2)C(=O)NC1=S	25µM	14µM	32µM	i	nt	DNA dye displace=i;EndoIV counter=i;APE1 inh-2=14µM;APE1 FP inh=i;FEN1 inh-2=34
Cc1cccc(N)c1C	nt	i	i	nt	i
CN(C)C1C(=O)C(C(N)=O)=C(O)[C@@]2(O)C(=O)C3=C(O)c4c(O)cccc4[C@@](C)(O)C3[C@H](O)C12 (stereo partly specified)	nt	i	i	i	nt
CCCCn1c(NS(=O)(=O)c2ccccc2)c(C(=O)OCC)c2nc3ccccc3nc21	i	i	i	1.4µM	i	BLM inh-2=i
COc1ccc(OC)c(C(O)C(C)N)c1 (stereo unspecified)	i	i	i	i	i
COc1cccc2c1C(=O)c1c(O)c3c(c(O)c1C2=O)CC(O)(C(C)=NO)CC3OC1CC(N)C(O)C(C)O1 (stereo unspecified)	?	nt	nt	nt	nt	FEN1 inh-2=30
CCC(C)NC(=O)c1c(N)n(Cc2ccc3c(c2)OCO3)c2nc3ccccc3nc12 (stereo unspecified)	i	?	i	?	nt	RECQ1 inh-2=i
OC(c1ccc(Cl)cc1)(c1ccc(Cl)cc1)C(Cl)(Cl)Cl	nt	i	i	nt	i
CSc1nc(N)c(N=Nc2ccc([As](=O)(O)O)cc2)c(=O)[nH]1	i	i	i	i	i	FEN1 inh-2=76
COc1ccc(CN2C(=O)NC(=O)/C(=C/c3ccoc3)C2=O)cc1	22µM	?	8.9µM	i	nt	DNA dye displace=i;EndoIV counter=i;APE1 inh-2=4µM;APE1 FP inh=?;FEN1 inh-2=76
CCCBr	nt	i	i	nt	i
O=C(O)Cn1cc(/C=C2\C(=O)NC(=O)N(Cc3ccco3)C2=O)c2ccccc21	79µM	14µM	7.9µM	i	nt	DNA dye displace=?;EndoIV counter=i;APE1 inh-2=11µM;APE1 FP inh=i;FEN1 inh-2=67
BrC(Br)Br	nt	i	i	nt	i
SMILES	FEN1 inh-1	RECQ1 inh-1	APE1 inh-1	BLM inh-1	TDP1 inh	others
C[C@H](N)[C@H](O)c1ccc(O)c(O)c1	nt	1.8µM	0.79µM	i	?	DNA dye displace=i;EndoIV counter=i;APE1 inh-2=i;APE1 FP inh=i;RECQ1 inh conf=i;ADP FP counter=11µM
c1ccncc1	nt	i	i	nt	i
CN1CCC(N(C)c2nc(-c3ccc([N+](=O)[O-])cc3)nc3ccccc23)CC1	35µM	i	i	i	i	FEN1 inh-2=34
O=c1c(O)c(-c2ccc(O)c(O)c2)oc2cc(O)cc(O)c12	40µM	1.8µM!	1.3µM!	i	i	EndoIV counter=i;APE1 inh-2=i;RECQ1 inh conf=?;ADP FP counter=13µM
Fc1ccc(C(OCCN2CCN(C/C=C/c3ccccc3)CC2)c2ccc(F)cc2)cc1	nt	i	i	nt	i
Cn1cccc1/C=C1/C(=O)NC(=S)N(Cc2ccc(F)cc2)C1=O	i	25µM	?	?	nt	FEN1 inh-2=?
FC(F)(F)c1ccc(Cl)cc1	nt	i	i	nt	i
O=C(N/N=C/c1c(O)n(Cc2ccco2)c(=O)[nH]c1=O)c1ccccc1O	i	?	?	i	i
O=[N+]([O-])c1ccc(NCc2ccccc2)c2nonc12	i	11µM	i	i	i	RECQ1 inh conf=20µM;ADP FP counter=2.2µM;RECQ1 inh-2=45µM
Cc1ccc(N2C(=O)NC(=O)/C(=C/c3cnn(-c4ccc(C)cc4)c3)C2=O)cc1	i	i	i	i	i
